Test results as given in PubChem BioAssay.

Molecular target: Integrin beta-1 (Homo sapiens) + Integrin alpha-4 (Homo sapiens) (UniProt P13612+P05556)
Assay: inhibition of HUTS-21 binding to VLA-4, pilot screen, VLA-4 allosteric modulator project, U937 cells, HUTS-21 mAb, flow cytometry, validation set (AID 2674);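 note: antibody binding induced by the VLA-4 ligand LDV present at three times its Kd; 0% = LDV ligand with antibody and no compound and 100% = antibody without LDV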
Details: HUTS-21 LIBS mAb binding, at 6.7 µM, hits give high values, binding induced by LDV ligand;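 active = inhibition above 50%, about 3 SD of the validation set; inactive = the rest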

Integrin beta-1 (Homo sapiens) + Integrin alpha-4 (Homo sapiens), sequence (P05556 whole entry, looked up): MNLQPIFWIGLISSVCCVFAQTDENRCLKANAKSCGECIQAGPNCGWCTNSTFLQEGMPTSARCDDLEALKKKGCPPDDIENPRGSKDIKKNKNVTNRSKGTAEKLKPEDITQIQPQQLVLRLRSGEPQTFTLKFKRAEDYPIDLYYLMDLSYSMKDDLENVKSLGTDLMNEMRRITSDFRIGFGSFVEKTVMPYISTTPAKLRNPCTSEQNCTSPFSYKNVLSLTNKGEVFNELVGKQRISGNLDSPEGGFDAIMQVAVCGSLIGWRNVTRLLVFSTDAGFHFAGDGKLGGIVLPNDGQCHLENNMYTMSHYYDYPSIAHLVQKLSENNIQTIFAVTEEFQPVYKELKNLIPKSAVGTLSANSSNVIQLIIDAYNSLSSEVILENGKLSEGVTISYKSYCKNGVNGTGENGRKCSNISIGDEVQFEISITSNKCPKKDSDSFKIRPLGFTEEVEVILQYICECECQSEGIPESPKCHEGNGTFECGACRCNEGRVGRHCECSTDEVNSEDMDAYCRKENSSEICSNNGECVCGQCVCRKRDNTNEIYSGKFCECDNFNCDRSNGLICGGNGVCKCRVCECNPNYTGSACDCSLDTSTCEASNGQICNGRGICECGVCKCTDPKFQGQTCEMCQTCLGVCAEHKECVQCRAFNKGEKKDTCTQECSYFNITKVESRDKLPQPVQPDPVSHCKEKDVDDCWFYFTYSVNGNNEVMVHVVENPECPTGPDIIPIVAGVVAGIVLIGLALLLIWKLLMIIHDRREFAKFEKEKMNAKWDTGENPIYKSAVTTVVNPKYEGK
Integrin beta-1 (Homo sapiens) + Integrin alpha-4 (Homo sapiens), sequence (P13612 whole entry, looked up): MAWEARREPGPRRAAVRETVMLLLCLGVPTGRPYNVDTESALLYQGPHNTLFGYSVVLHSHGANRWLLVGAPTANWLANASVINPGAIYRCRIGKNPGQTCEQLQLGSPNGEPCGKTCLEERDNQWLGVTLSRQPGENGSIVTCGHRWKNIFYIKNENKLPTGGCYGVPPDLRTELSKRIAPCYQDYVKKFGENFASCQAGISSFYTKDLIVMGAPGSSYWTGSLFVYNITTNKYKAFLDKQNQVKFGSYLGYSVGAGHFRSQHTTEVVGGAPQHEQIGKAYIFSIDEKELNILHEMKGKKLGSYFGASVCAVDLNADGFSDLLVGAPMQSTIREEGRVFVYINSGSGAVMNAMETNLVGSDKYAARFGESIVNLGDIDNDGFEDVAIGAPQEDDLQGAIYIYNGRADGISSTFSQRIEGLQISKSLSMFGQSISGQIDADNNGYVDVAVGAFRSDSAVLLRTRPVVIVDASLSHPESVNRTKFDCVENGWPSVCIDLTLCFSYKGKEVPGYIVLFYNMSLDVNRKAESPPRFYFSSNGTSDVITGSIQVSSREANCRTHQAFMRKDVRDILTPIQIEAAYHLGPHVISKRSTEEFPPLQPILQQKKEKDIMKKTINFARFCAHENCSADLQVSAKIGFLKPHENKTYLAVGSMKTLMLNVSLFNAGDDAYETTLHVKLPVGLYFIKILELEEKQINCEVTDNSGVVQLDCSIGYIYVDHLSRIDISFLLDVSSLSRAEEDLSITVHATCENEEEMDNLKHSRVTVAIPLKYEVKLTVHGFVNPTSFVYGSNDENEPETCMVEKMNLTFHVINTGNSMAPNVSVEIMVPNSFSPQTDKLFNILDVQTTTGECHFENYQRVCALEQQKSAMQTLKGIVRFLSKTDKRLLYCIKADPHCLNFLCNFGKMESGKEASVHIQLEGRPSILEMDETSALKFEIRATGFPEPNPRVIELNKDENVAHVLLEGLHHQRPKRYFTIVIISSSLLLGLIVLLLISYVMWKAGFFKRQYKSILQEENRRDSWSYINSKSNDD

inhibition, inactive:
CCCCCCCC(=O)OCC(O)CO (centres undefined) 0.58%, S=C(c1ccc2c(c1)OCO2)N1CCCCC1 -9.13%, COc1cc2cc(C)nc(Cc3cccc4ccccc34)c2cc1OC 1.12%, CCn1cc(C(=O)O)c(=O)c2ccc(C)nc21 -15.8%, c1coc(-c2nnc3n2C2(CCCC2)Cc2ccccc2-3)c1 25.9%, COc1ccc(Cc2noc(CN(C)CCN3CCc4ccccc4C3)n2)cc1OC -8.75%, CC1(C)c2ccccc2N2CC(=O)NC21/C=C/c1ccco1 (centres undefined) -23.9%, CC12CC(c3ccccc3O1)C(C(=O)N1CCOCC1)C(=O)N2 (centres undefined) 2.55%, O=C1CC(c2ccc(OCCCCCOc3ccc(C4CC(=O)NC4=O)cc3)cc2)C(=O)N1 (centres undefined) 15.1%, O=c1[nH]c(=O)n(C2CCCO2)cc1F (centres undefined) -17.8%, NC(N)=NC(=O)Cc1c(Cl)cccc1Cl -4.6%, CCOC(=O)Cn1c(C)cc(=O)c2ccccc21 10.5%, Cc1ccc(C(=O)Nc2ccccc2C(=O)NC(C(=O)O)C(C)C)cc1 (centres undefined) -19.5%, Cc1cc(O)c2/c(=N\N)c(-c3csc(C)n3)coc2c1 5.61%, O=C(CN1C(=O)/C(=C/c2cccc(Br)c2)SC1=S)Nc1cccnc1 -19.9%, COc1ccc2[nH]c(CN3CCN(CC(C)C)C(CCO)C3)c(C)c2c1 (centres undefined) -3.16%, CC[N+](C)(C)c1cccc(O)c1 -0.45%, COc1cccc2c(=O)c(C/C=C(/C)Cl)c(C)[nH]c12 6.4%, O=C(N/N=C/c1ccc([N+](=O)[O-])o1)c1ccc(O)cc1 -21.7%, CC(=O)N1CCn2c3c(c4cc(C)ccc42)CCCC31 (centres undefined) 0.59%, Cc1ccc(CN2CCN(CCCc3ccccc3)CC2CCO)cc1 (centres undefined) 7.85%, CCC(C(=O)Nc1ccc2c(c1)OCCO2)c1ccccc1 (centres undefined) 8.29%, CN(C)CCC=C1c2ccccc2CCc2ccccc21 6.4%, CN(C)c1ccc(CNCCC(Cc2ccccc2)c2ccco2)cc1 (centres undefined) 1.12%
